The values below come from PubChem BioAssay (Tox21).

Assay [1] in a line: qHTS assay to identify small molecule agonists of the estrogen receptor alpha (ER-alpha) signaling pathway in the presence of an antagonist - cell viability counter screen (AID 1259386).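 Further: series mostly up to about 92 µM; cells exposed to compounds for 22 h at 37 °C before the viability read; on the % scale 0 is the no-effect control and ±100 the full control effect; nearly all actives have a fitted effect of over 30% in size.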 The method in brief:
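ICI-182,780 at 10.0nM final accompanies the compound titration (15 concentrations, 22hr, 37C) on VM7Luc4E2 cells. The CellTiter-Fluor fluorescence readout runs in the same wells as the luciferase assay.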
For orientation: In qHTS, concentration-response curves come from the screen itself.

In assay [2] the target is Progesterone receptor (Homo sapiens) (UniProt P06401). As to the kind of experiment: qHTS assay to identify small molecule agonists of the progesterone receptor (PR) signaling pathway (AID 1346784; calls by dose curve; further: on the % scale 0 is the no-effect control and ±100 the full control effect; nearly all actives have a fitted effect of over 30% in size). A digest of the protocol: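 Agonist qHTS: compounds pinned onto 3,000 PR-UAS-bla HEK 293T cells per well in charcoal-stripped serum medium, 16hr at 37C, then beta-lactamase activity measured by LiveBLAzer FRET fluorescence after 2 hours at room temperature.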

Assay [3] shares this target. Briefly: qHTS assay to identify small molecule antagonists of the progesterone receptor (PR) signaling pathway (AID 1346795; active means well fitted inhibition curve with a large enough effect in the signal ratio in the repeat runs, not every such curve was filed as active; the % refers to the signal ratio; further: potency means the concentration at half of the fitted maximal effect). The method in brief: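 Antagonist mode with agonist R5020 at 1 nM final and 16 hr incubation at 37C. Reporter was beta-lactamase driven by UAS in HEK293T (PR-UAS-bla), 2% charcoal-stripped serum; signal from LiveBLAzer FRET substrate, 2 hr at room temperature.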

Assay [4] can be described thus: qHTS assay to identify small molecule antagonists of the progesterone receptor (PR) signaling pathway - cell viability counter screen (AID 1346798). Further: nearly all actives have a fitted effect of over 50% in size. Further: potency means the concentration at half of the fitted maximal effect. The method in brief:
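Cytotoxicity read as CellTiter-Glo luminescence (30 min, room temperature) in the same wells as the beta-lactamase readout. HEK293T PR-UAS-bla cells in charcoal-stripped 2% FBS received compound and R5020, then 16 h at 37C, 5% CO2.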

Assay [5] in a line: qHTS assay to identify small molecule antagonists of the TGF-beta/Smad signaling pathway - cell viability counter screen (AID 1346824). Further: on the % scale 0 is the no-effect control and ±100 the full control effect; nearly all actives have a fitted effect of over 50% in size. The method in brief: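 SBE-bla HEK 293T cells were plated overnight at 37 C, then given compounds in DMSO plus TGF-beta1 (added as 0.25 ng/mL solution) for 5 hr. After the bla read, CellTiter-Glo was added to the same wells and luminescence read after 30 min at room temperature.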

Assay [6] can be described thus: qHTS assay to identify small molecule agonists of the TGF-beta/Smad signaling pathway - cell viability counter screen (AID 1346829). Further: top concentration of the series differs between compounds; on the % scale 0 is the no-effect control and ±100 the full control effect; nearly all actives have a fitted effect of over 45% in size. The method in brief: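 Here the cytotoxicity of library compounds is measured in SBE-bla HEK 293T cells treated for 5 hr, using CellTiter-Glo added to wells already read for the beta-lactamase reporter.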
The nature of assay [7]: qHTS assay to identify small molecule agonists of the TGF-beta/Smad signaling pathway (AID 1346859; active means well fitted activation curve with a large enough effect in the signal ratio in the repeat runs, not every such curve was filed as active; the % refers to the signal ratio; further: series mostly up to about 77 µM; on the % scale 0 is the no-effect control and ±100 the full control effect). The method in brief: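 Fluorescence (ex 405 nm; em 460 and 530 nm) was read 2 h after LiveBLAzer FRET substrate at RT. The preceding compound treatment of overnight-plated SBE-bla HEK293T cells lasted 5 h at 37 C.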
The nature of assay [8]: Human pregnane X receptor (PXR) small molecule agonists, qHTS cell viability counter screen (AID 1346977). Further: nearly all actives have a fitted effect of over 50% in size. Further: potency means the concentration at half of the fitted maximal effect. The method in brief:
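Same-well viability read: CellTiter-Fluor added after 23 hr compound exposure, fluorescence measured 1 hr later. Cells were PXR-Luc HepG2 seeded at 2,000/well in 5% charcoal-stripped FBS medium, rested 5 hr before dosing at 37 C.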

Assay [9] can be described thus: Caspase-3/7 induction in HepG2 cells by small molecules, qHTS assay (AID 1346978). Further: nearly all actives have a fitted effect of over 15% in size. Further: potency means the concentration at half of the fitted maximal effect. The method in brief:
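Wild-type HepG2 cells (2,000/well) were settled 5 h at 37 C, 5% CO2, then exposed to compounds in DMSO for 17 h. Caspase-3/7 activity was read by luminescence 30 min after adding Caspase-Glo 3/7 reagent at room temperature.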

A short description of assay [10]: Caspase-3/7 induction in CHO-K1 cells by small molecules, qHTS cell viability counter screen (AID 1346979). Further: nearly all actives have a fitted effect of over 35% in size. Further: potency means the concentration at half of the fitted maximal effect. The method in brief: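 Cytotoxicity counter screen: CellTiter-Fluor added to compound-treated wild-type CHO-K1 cells at 16 h (37C, 5% CO2), fluorescence measured 1 h later; same wells as caspase-3/7 measurement.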
The nature of assay [11]: Caspase-3/7 induction in CHO-K1 cells by small molecules, qHTS assay (AID 1346980). Further: on the % scale 0 is the no-effect control and ±100 the full control effect; nearly all actives have a fitted effect of over 15% in size. The method in brief:
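Wild-type cells were seeded at 1,500 per well and settled 5 hr at 37 C, 5% CO2, then exposed to DMSO-dissolved compounds for 17 hr. Caspase-Glo 3/7 reagent was added, and luminescence was read after 30min at room temperature.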

Assay [12] is described as follows: Caspase-3/7 induction in HepG2 cells by small molecules, qHTS cell viability counter screen (AID 1346981). Further: nearly all actives have a fitted effect of over 30% in size. Further: potency means the concentration at half of the fitted maximal effect. The method in brief:
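Multiplexed with the caspase-3/7 assay: HepG2 cells, 16 hr compound treatment, CellTiter-Fluor viability detection by fluorescence.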

For assay [13], the target named is Nuclear receptor subfamily 1 group I member 2 (Homo sapiens) (UniProt O75469). Briefly: Human pregnane X receptor (PXR) small molecule agonists, qHTS assay (AID 1346982). Further: nearly all actives have a fitted effect of over 35% in size. Further: potency means the concentration at half of the fitted maximal effect. On activation: on the % scale 0 is the no-effect control and ±100 the full control effect. A digest of the protocol: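 We seeded PXR-Luc HepG2 cells in assay medium containing 5% charcoal-stripped FBS, added compounds 5 hr later, incubated 24 hr, and read luminescence with ONE-Glo reagent.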

Assay [14] deals with Thyrotropin receptor (Homo sapiens) (UniProt P16473). Briefly: qHTS assay to identify small molecule antagonists of the thyroid stimulating hormone receptor (TSHR) signaling pathway (AID 1259385; calls by dose curve; further: nearly all actives have a fitted effect of over 20% in size; further: potency means the concentration at half of the fitted maximal effect). The method in brief:
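TSHR-HEK293 cells were plated and held 18 h at 37C/5% CO2, then given compound plus Ro20-1724 and stimulated with TSH at 1.5 ng/mL final. After 30 min at room temperature, cAMP was detected with cAMP-d2/anti-cAMP-cryptate (1 h) by fluorescence.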

For assay [15], the target named is Thyrotropin-releasing hormone receptor (Homo sapiens) (UniProt P34981). Briefly: qHTS assay to identify small molecule antagonists of the thyrotropin-releasing hormone receptor (TRHR) signaling pathway (AID 1346877; active means well fitted inhibition curve with a large enough effect in the repeat runs, not every such curve was filed as active; further: series mostly up to about 51 µM; on the % scale 0 is the no-effect control and ±100 the full control effect). The method in brief:
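Screening used HEK293 cells engineered with TRHR, with a brief 5 min room-temperature compound exposure preceding addition of TRH to 1 nM. The read-out was kinetic calcium-dye fluorescence, concentration-response from 15 doses in triplicate.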

The target is the same in assay [16]. As to the kind of experiment: qHTS assay to identify small molecule agonists of the thyrotropin-releasing hormone receptor (TRHR) signaling pathway (AID 1346891; calls by dose curve; further: series mostly up to about 58 µM; on the % scale 0 is the no-effect control and ±100 the full control effect). The method in brief:
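Agonist-mode intracellular calcium readout: kinetic fluorescence over 3 min at 1 s intervals after compound addition to TRHR-HEK293 cells (18 h seeded, 2 h dye-loaded at 37 C). Fifteen concentrations, triplicates.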

Assay [17] can be described thus: qHTS assay to identify small molecule agonists of the progesterone receptor (PR) signaling pathway - cell viability counter screen (AID 1346799; calls by dose curve; further: on the % scale 0 is the no-effect control and ±100 the full control effect; nearly all actives have a fitted effect of over 45% in size). The method in brief: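 Cytotoxicity measured by CellTiter-Glo luminescence (30 min, RT) in the same wells as the PR beta-lactamase agonist read. Those HEK293T cells had 16 h compound treatment at 37 C in 2% charcoal-stripped FBS medium.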

For assay [18], the target named is Nuclear receptor subfamily 1 group I member 2 (Rattus norvegicus) (UniProt Q9R1A7). Briefly: Rat pregnane X receptor (rPXR) activation by small molecules, qHTS assay (AID 1346983). Further: on the % scale 0 is the no-effect control and ±100 the full control effect; nearly all actives have a fitted effect of over 20% in size. The settings on record: rPXR luciferase reporter cells, One-Glo luminescence, 24 h; max activation: active compounds read high. The method in brief:
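Cell-based rPXR luciferase reporter assay, 2,000 cells per well, rested 5hr at 37 C before compound addition in DMSO, then 24 hr at 37 C. One-Glo reagent was added and luminescence read after 30 min at room temperature.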

In assay [19] the target is Nuclear receptor subfamily 1 group I member 2 (Homo sapiens) (UniProt O75469). Briefly: CYP3A4 induction through human pregnane X receptor (PXR) by small molecules, qHTS assay (AID 1346984). Further: potency means the concentration at half of the fitted maximal effect; nearly all actives have a fitted effect of over 40% in size. The method in brief: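 qHTS, concentration-response format: HepG2 DPX-2 line, PXR/CYP3A4-luc. Exposure 24 h, 37C. Substrate Luciferin-IPA 3uM final, 3 h. Detection One-Glo, 30 min RT.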

The target is the same in assay [20]. Briefly: Human pregnane X receptor (PXR) activation by small molecules, qHTS assay (AID 1346985). Further: on the % scale 0 is the no-effect control and ±100 the full control effect; nearly all actives have a fitted effect of over 40% in size. A digest of the protocol: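 DPX-2 cells (HepG2 co-transfected with a PXR response element and a CYP3A4-promoter luciferase construct) were seeded at 2,000 per well, rested 5 hr at 37C, then exposed to DMSO-dissolved compounds for 24 hr. Activation was read as luciferase luminescence.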

A number with no mark means an inactive call. Results filed as inconclusive are left out. The source made the active and inactive calls. Unless noted, the call rests on the fitted dose curve; in most records, active means well fitted curve in the direction sought with a large enough effect in the repeat runs; inconclusive means weak or mixed curves; inactive means no such curve, though single readings can be large; an effect the other way counts as inactive or inconclusive.

Chain of Progesterone receptor (Homo sapiens) (P06401 whole entry, looked up): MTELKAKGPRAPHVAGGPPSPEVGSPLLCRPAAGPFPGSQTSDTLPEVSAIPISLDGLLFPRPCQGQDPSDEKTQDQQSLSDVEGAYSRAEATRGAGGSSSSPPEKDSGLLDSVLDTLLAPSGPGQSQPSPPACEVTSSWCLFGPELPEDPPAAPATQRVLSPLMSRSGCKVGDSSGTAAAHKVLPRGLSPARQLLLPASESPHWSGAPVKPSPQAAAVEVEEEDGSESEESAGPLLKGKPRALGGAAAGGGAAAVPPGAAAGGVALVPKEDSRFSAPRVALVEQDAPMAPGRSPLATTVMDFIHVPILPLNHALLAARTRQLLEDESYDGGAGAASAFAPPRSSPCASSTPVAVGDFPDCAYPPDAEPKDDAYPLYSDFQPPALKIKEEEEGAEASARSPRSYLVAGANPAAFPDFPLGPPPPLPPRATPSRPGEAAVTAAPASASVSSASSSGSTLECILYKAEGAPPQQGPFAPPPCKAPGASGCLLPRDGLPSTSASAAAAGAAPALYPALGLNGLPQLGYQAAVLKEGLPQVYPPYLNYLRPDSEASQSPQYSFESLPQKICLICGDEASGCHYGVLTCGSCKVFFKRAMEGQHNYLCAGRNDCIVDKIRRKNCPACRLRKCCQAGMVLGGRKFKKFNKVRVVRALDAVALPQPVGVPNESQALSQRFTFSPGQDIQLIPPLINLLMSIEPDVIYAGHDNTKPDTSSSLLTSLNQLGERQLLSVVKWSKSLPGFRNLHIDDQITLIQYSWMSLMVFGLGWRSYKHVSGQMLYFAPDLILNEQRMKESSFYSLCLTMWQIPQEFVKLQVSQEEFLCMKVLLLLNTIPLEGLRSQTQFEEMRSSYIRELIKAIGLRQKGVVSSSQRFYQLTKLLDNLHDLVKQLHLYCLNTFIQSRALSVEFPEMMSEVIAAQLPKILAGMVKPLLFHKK
Chain of Thyrotropin receptor (Homo sapiens) (P16473 whole entry, looked up): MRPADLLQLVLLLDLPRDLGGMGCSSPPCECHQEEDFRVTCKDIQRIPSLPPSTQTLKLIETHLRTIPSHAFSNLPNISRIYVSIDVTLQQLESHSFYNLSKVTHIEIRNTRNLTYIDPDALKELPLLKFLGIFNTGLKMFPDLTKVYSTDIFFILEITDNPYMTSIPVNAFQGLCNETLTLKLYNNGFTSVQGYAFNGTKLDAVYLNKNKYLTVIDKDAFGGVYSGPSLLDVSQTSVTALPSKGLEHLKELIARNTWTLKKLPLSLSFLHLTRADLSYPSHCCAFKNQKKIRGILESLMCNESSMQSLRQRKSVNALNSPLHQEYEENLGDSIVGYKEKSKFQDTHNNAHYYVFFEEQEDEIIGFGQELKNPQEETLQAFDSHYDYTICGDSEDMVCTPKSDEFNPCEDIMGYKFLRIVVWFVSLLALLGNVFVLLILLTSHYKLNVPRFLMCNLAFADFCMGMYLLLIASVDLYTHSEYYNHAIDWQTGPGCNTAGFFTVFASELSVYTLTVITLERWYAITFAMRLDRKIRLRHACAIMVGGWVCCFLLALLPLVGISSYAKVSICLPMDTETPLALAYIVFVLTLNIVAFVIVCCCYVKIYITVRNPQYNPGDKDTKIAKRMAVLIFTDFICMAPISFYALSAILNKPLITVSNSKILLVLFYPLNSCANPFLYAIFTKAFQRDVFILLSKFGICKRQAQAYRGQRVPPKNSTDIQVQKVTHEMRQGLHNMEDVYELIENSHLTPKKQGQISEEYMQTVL
Chain of Thyrotropin-releasing hormone receptor (Homo sapiens) (P34981 whole entry, looked up): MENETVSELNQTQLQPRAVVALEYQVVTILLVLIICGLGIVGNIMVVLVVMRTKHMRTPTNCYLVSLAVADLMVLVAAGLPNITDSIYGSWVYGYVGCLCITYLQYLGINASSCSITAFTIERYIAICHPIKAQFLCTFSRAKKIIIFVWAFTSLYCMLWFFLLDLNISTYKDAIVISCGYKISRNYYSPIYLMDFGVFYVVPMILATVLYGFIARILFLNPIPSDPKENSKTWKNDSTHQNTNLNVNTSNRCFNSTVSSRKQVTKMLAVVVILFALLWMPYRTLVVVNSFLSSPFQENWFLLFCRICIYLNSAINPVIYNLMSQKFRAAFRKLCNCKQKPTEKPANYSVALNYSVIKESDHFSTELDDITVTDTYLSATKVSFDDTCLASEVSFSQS
Chain of Nuclear receptor subfamily 1 group I member 2 (Homo sapiens) (O75469 whole entry, looked up): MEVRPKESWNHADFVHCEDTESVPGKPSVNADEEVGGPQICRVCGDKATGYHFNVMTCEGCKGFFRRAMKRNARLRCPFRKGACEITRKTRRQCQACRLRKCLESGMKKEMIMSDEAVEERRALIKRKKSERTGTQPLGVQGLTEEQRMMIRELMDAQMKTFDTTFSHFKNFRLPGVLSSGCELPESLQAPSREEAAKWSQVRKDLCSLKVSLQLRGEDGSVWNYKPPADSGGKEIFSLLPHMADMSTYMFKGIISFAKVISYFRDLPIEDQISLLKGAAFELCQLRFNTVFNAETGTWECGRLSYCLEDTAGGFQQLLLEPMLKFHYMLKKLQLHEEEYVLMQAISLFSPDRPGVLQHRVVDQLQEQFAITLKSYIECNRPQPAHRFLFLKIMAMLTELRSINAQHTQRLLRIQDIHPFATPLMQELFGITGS
Chain of Nuclear receptor subfamily 1 group I member 2 (Rattus norvegicus) (Q9R1A7 whole entry, looked up): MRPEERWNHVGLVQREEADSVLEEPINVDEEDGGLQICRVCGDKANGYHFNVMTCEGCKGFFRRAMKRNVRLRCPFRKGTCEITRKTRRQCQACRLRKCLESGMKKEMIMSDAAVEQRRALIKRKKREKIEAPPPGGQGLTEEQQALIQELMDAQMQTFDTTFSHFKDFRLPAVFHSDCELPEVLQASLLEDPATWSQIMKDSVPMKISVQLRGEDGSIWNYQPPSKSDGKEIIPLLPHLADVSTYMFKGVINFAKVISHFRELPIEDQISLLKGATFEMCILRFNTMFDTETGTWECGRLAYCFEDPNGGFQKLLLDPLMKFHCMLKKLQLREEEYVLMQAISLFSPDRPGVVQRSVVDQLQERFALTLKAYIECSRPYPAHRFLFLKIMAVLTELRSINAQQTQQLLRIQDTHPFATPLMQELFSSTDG

For `O=C1NCCN1CCO`, the Potency result in [1], in assay [2], in assay [3], in assay [4], in assay [5] and in assay [6] was “inactive” in each case. The Potency result in [7], in assay [8], in assay [9], in [10], in [11] and in assay [12] was “inactive” throughout. The Potency result in assay [13] was “inactive”.

As for `COc1cc(C(=O)NC2CCN(C)CC2)ccc1Nc1ncc2c(n1)N(C1CCCC1)CC(F)(F)C(=O)N2C`, the Potency in [14] was 11.2 µM (active); in assay [9], 22.3 µM (active); in [10], 0.499 µM (active); in assay [12], 15.8 µM (active); in [13], 19.9 µM (active). For the same compound, the Potency entry in assay [2] and in assay [16] was “inactive” throughout. Further, the call in [15] was inactive.

As to `COc1cc(Nc2c(C#N)cnc3cc(OCCCN4CCN(C)CC4)c(OC)cc23)c(Cl)cc1Cl`, the Potency in assay [14] is 13.3 µM (active); in assay [3], 11.9 µM (active); in [8], 11.9 µM (active); in [9] it was 11.9 µM (active); in [10], 29.8 µM (active); in [12], 13.3 µM (active). The Potency result in assay [2], in assay [4], in [5], in [6], in assay [7] and in [11] was “inactive” each time.

On to `Cc1cccc(O)c1N`, for which the Potency entry in assay [14], in [2], in [4], in assay [5], in assay [6] and in assay [7] was “inactive” each time. Moreover, the Potency entry in assay [16], in assay [8], in assay [9], in assay [11], in [12] and in assay [13] was “inactive” throughout. The Potency in assay [3] is 30.9 µM (active); in assay [10], 61.8 µM (active). For the same compound, the result in assay [15] was inactive.

For the compound `O=C(O)CCCCCCCCCCCBr`, the Potency result in [1], in assay [2], in [3], in assay [4], in assay [5] and in assay [6] was “inactive” in each case. Besides, the Potency result in assay [16], in [8], in assay [9], in assay [10], in [11] and in assay [12] was “inactive” throughout. In assay [13], the Potency entry was “inactive”. The outcome in assay [15] was inactive.

As to `c1ccc(C[n+]2cccc3ccccc32)cc1`, the Potency result in assay [1], in assay [2], in assay [3], in assay [4], in assay [5] and in [7] was “inactive” throughout. Moreover, the Potency result in [8], in [9], in [10], in [11], in assay [12] and in assay [13] was “inactive” each time.

Regarding `O=C1C(=O)c2ccccc2C(O)=C1C1CCC(c2ccc(Cl)cc2)CC1` (centres undefined), the Potency entry in assay [1], in assay [2], in assay [3], in assay [4], in [17] and in assay [6] was “inactive” in each case. The Potency result in [7], in assay [16], in assay [9] and in assay [20] was “inactive” throughout. In assay [15], the result was inactive. The Potency was 16.8 µM (active) in assay [10] and 2.51 µM (active) in assay [19]. For the same compound, the max activation in [18] was 0.127%.

With `CCOc1ccc(Cc2nccc3cc(OCC)c(OCC)cc23)cc1OCC`, the Potency result in assay [14], in assay [2], in [6], in assay [7], in [9] and in assay [11] was “inactive” each time. Moreover, the Potency was 16.8 µM (active) in assay [3]; 18.8 µM (active) in assay [4]; 26.6 µM (active) in assay [8]; 11.9 µM (active) in assay [10]; 29.8 µM (active) in assay [12]; 3.35 µM (active) in assay [13]. Further, the max activation in assay [18] is -4.93%.

As to `CC(C)(O)c1ccc(CNC(=O)c2cccnc2Oc2ccc3nonc3c2)cc1`, the Potency entry in [14], in assay [2], in [3], in [4], in assay [17] and in [6] was “inactive” in each case. The Potency result in [7], in assay [16], in assay [8], in assay [9], in [11] and in [13] was “inactive” in each case. Moreover, the compound was called inactive in assay [15].
